Here are results for 25 molecules from PubChem BioAssay (NCATS).

A short description of experiment [1]: Confirmation and Secondary Assay for Modulators of Hemoglobin Beta Chain Splicing at IVS2 654 locus (AID 910).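 Further: per-well total GFP intensity by laser scanning cytometry after 2-day treatment; % of control where 0% means no effect.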 The method, boiled down: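 HeLa cells stably carrying EGFP interrupted by mutant beta-globin IVS2-654 intron (CMV-driven) were treated with compound for 2 days at 37C; corrected splicing was scored as total peak GFP intensity per well (488 nm excitation, 500-520 nm emission).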

Experiment [2] in a line: Confirmation and Secondary Assay for Modulators of Hemoglobin Beta Chain Splicing at IVS2 705 locus (AID 930).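 Further: HeLa cells stably expressing the EGFP-705 splicing reporter; GFP fluorescence per well restored by corrected splicing of the IVS2-705 intron in EGFP; % of control where 0% means no effect.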 The essentials:
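Fluorescence gain (488 nm laser, 500-520 nm PMT) reflects restored correct splicing of a mutant IVS2-705 intron inside EGFP in stably transfected HeLa cells after 2-day compound treatment.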

Experiment [3] is described as follows: qHTS Assay for Lipid Storage Modulators (AID 1519; calls by dose curve; on activity change, negative = inhibition: on the % scale 0 is the no-effect control and ±100 the full control effect). Conditions: Drosophila S3 cells, BODIPY lipid droplet/cell ratio, laser cytometry, cells loaded with oleic acid; for activity change, negative = inhibition: at 57.5 µM (top of the series). The method, boiled down:
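Cells seeded at 5,000 per well were treated with compounds over a concentration series and loaded with oleic acid (400 uM, as added). Lipid droplet fluorescence (488 nm excitation, 500-530 nm channel) was read by laser-scanning cytometry and normalized to 20 uM Triacsin C.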
A general note: Quantitative high-throughput screening tests each substance at several concentrations.

Experiment [4] has as its target Ubiquitin carboxyl-terminal hydrolase 1 (Homo sapiens) (UniProt O94782). As to the kind of experiment: Inhibitors of USP1/UAF1: Pilot qHTS (AID 504865).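 Further: rhodamine fluorescence freed from ubiquitin-rhodamine substrate followed over time; top concentration of the series differs between compounds; on the % scale 0 is the no-effect control and ±100 the full control effect; nearly all actives have a fitted effect of over 35% in size.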 The method, boiled down:
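USP1/UAF1 complex at 1 nM preincubated 15 min at room temperature with compound, then Ub-Rho substrate added at 150 nM final. Fluorescence (480/540 nm) read kinetically in 50 mM HEPES pH 7.8, 0.5 mM EDTA, 1 mM TCEP, 0.1 mg/ml BSA, 0.01% Tween-20.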

The target of experiment [5] is DNA dC->dU-editing enzyme APOBEC-3G (Homo sapiens) (UniProt Q9HC16). As to the kind of experiment: qHTS for inhibitors of Vif-A3G interactions: Validation (AID 588379). Further: 0% is about no effect. The essentials:
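HeLa cells stably expressing Vif and A3G-eYFP, 700 cells/well, incubated overnight at 37 deg C, then exposed to compound overnight at 37 deg C. Inhibition of Vif-mediated degradation read as increased yellow fluorescence (Ex 488/Em 500-530) by laser-scanning cytometry.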

Setting [6] is: measured here: cell count channel max response.
Setting [7] is: measured here: lipid channel max response.

Records with an inconclusive call do not appear. Active and inactive are the calls of the source. Unless noted, the call rests on the fitted dose curve; in most records, active means well fitted curve in the direction sought with a large enough effect; inconclusive means small, poorly fitted or top-dose-only effect, or another doubt; inactive means no such curve, though single readings can be large; an effect the other way counts as inactive or inconclusive.

DNA dC->dU-editing enzyme APOBEC-3G (Homo sapiens), sequence (Q9HC16 whole entry, looked up): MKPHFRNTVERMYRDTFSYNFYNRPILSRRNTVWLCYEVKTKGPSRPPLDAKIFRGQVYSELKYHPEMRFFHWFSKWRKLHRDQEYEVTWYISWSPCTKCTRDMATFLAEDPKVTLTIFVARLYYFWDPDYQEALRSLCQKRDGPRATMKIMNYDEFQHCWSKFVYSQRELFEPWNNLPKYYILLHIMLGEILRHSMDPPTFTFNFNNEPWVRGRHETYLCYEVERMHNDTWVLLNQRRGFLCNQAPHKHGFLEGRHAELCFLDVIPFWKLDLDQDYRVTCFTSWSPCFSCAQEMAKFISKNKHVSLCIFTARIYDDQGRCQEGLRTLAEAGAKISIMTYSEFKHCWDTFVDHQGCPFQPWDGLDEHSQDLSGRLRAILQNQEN
Ubiquitin carboxyl-terminal hydrolase 1 (Homo sapiens), sequence (O94782 whole entry, looked up): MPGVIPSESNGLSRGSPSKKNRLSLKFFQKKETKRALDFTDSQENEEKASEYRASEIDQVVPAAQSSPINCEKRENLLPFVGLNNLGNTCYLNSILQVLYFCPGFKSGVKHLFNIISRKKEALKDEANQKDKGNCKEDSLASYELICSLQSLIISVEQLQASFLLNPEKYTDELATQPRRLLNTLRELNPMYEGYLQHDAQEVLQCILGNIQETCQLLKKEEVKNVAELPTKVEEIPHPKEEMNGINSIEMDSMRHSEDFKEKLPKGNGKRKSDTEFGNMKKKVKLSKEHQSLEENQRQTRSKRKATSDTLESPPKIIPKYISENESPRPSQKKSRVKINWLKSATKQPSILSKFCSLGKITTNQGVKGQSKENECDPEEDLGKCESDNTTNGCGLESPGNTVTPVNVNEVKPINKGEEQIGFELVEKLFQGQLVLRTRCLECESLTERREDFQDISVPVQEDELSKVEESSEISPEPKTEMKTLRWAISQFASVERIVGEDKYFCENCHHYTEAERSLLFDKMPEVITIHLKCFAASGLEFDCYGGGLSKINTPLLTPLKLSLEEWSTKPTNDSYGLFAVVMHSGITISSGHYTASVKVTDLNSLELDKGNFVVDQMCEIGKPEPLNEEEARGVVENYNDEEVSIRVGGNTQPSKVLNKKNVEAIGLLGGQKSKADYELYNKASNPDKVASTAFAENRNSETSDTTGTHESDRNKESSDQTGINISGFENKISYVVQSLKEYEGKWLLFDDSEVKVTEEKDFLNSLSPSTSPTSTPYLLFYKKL

On to `CC(N)C(O)c1cccc(O)c1` (stereo not given), for which the Potency result in experiment [1], in experiment [2] and in experiment [4] was “inactive” in each case. In experiment [3], the activity change, negative = inhibition is 8.66% (inactive). The figures for the max response in experiment [3] (setting [6]) and in experiment [3] (setting [7]) were 6.62% and 19.6%, respectively.

Turning to `C[C@@H]1C(=O)O[C@H]2[C@@H](O)[C@@]34[C@H]5CC(C(C)(C)C)[C@]36[C@@H](OC(=O)[C@@H]6O)O[C@@]4(C(=O)O5)[C@@]12O` (stereo not given in full), in experiment [3], the activity change, negative = inhibition was 7.16% (inactive). Also, the max response in experiment [3] (setting [6]) is -2.81%; in experiment [3] (setting [7]), 2.02%. In addition, in experiment [5], the result was inactive.

Consider `CC(=O)OC1C[C@]2(C)[C@@H](CC(O)C3[C@]4(C)CCC(O)C(C)[C@@H]4CC[C@]32C)/C1=C(/CCC=C(C)C)C(=O)O` (stereo not given in full), for which the Potency result in experiment [1], in experiment [2] and in experiment [4] was “inactive” in each case. Moreover, the activity change, negative = inhibition in experiment [3] is 5.26% (inactive). The max response worked out at 12.3% in experiment [3] (setting [6]) and 24.1% in experiment [3] (setting [7]).

For the molecule `COc1cc(C(=O)OC2CC[C@]3(C)C4CCC5[C@]6(O)CC(O)[C@]7(O)C(CN8CC(C)CCC8[C@]7(C)O)[C@]6(O)C[C@@]53O[C@]24O)cc(OC)c1OC` (stereo not given in full), the Potency entry in experiment [1], in experiment [2] and in experiment [4] was “inactive” each time. Also, the activity change, negative = inhibition in experiment [3] is 4.04% (inactive). Moreover, the values for the max response in experiment [3] (setting [6]) and in experiment [3] (setting [7]) were 17.4% and 24.2%, respectively.

For the molecule `Fc1ccc([C@H]2CCNCC2COc2ccc3c(c2)OCO3)cc1` (stereo not given in full), the Potency result in experiment [1], in experiment [2] and in experiment [4] was “inactive” in each case. For the same molecule, in experiment [3], the activity change, negative = inhibition is 12.8% (inactive). Also, the max response in experiment [3] (setting [6]) is -0.955%; in experiment [3] (setting [7]), 14.7%.

On to `CCC1OC(=O)C(C)[C@@H](O[C@H]2C[C@@](C)(OC)C(O)C(C)O2)C(C)[C@@H](O[C@@H]2OC(C)CC(N(C)C)C2O)[C@@](C)(O)CC(C)CN(C)C(C)C(O)[C@]1(C)O` (stereo not given in full), for which the Potency entry in experiment [1], in experiment [2] and in experiment [4] was “inactive” throughout. Besides, the activity change, negative = inhibition in experiment [3] is 0.114% (inactive). Besides, the figures for the max response in experiment [3] (setting [6]) and in experiment [3] (setting [7]) were 12.3% and 14.1%, respectively.

For `CC(CCC(=O)O)C1CCC2C3CC[C@H]4CC(O)CC[C@@]4(C)C3CC(O)[C@]12C` (stereo not given in full), the Potency entry in experiment [2] and in experiment [4] was “inactive” each time. The activity change, negative = inhibition in experiment [3] is 8.52% (inactive). In addition, the max response in experiment [3] (setting [6]) was -1.9%; in experiment [3] (setting [7]), 10.5%.

`NCC1O[C@@H](OC2C(N)CC(N)C(O)C2O[C@@H]2OC(CO)C(O)C2O)C(N)C(O)C1O` (stereo not given in full): the Potency result in experiment [1], in experiment [2] and in experiment [4] was “inactive” in each case. Also, the activity change, negative = inhibition in experiment [3] was 6.74% (inactive). Besides, the max response in experiment [3] (setting [6]) came out at 5.17%; in experiment [3] (setting [7]), 12.7%.

As to `C=C1C[C@@]23C[C@@]1(O)CC[C@@H]2[C@]12C=C[C@@H](O)[C@](C)(C(=O)O1)[C@@H]2[C@@H]3C(=O)O`, the activity change, negative = inhibition in experiment [3] is -1.64% (inactive). Further, the max response in experiment [3] (setting [6]) was determined as 0.496%; in experiment [3] (setting [7]), 0.595%. The molecule was classed as inactive in experiment [5].

With `CCCCN1CCCCC1C(=O)Nc1c(C)cccc1C` (stereo not given), the Potency entry in experiment [1], in experiment [2] and in experiment [4] was “inactive” in each case. In experiment [3], the activity change, negative = inhibition was 7.02% (inactive). Further, the results for the max response in experiment [3] (setting [6]) and in experiment [3] (setting [7]) were 11.8% and 21.2%, respectively.

As for `CC1(C)C2(Cl)C(Cl)C(Cl)C(Cl)(C(Cl)Cl)C1(Cl)C2Cl` (stereo not given), the Potency result in experiment [1], in experiment [2] and in experiment [4] was “inactive” throughout. In addition, in experiment [3], the activity change, negative = inhibition is 3.3% (inactive). Besides, the figures for the max response in experiment [3] (setting [6]) and in experiment [3] (setting [7]) were 3.76% and 3.86%, respectively.

Turning to `CC(C)=CCc1c(O)cc2oc(C)cc(=O)c2c1O`, the Potency entry in experiment [1], in experiment [2] and in experiment [4] was “inactive” in each case. Also, in experiment [3], the activity change, negative = inhibition was 2.12% (inactive). In addition, the max response in experiment [3] (setting [6]) is -3.81%; in experiment [3] (setting [7]), -0.981%.

Consider `CC1OC(OCC2OC(Oc3c(-c4ccc(O)c(O)c4)oc4cc(O)cc(O)c4c3=O)C(O)C(O)C2O)C(O)C(O)C1O` (stereo not given), for which the activity change, negative = inhibition in experiment [3] was -1.77% (inactive). For the same molecule, the max response in experiment [3] (setting [6]) was -20.3%; in experiment [3] (setting [7]), -20.8%. In addition, in experiment [5], the call was inactive.

With `CC(CCC(=O)O)C1CCC2C3C(O)C[C@@H]4CC(O)CC[C@@]4(C)C3CC(O)[C@]12C` (stereo not given in full), the Potency entry in experiment [1], in experiment [2] and in experiment [4] was “inactive” each time. The activity change, negative = inhibition in experiment [3] was 4.41% (inactive). For the same molecule, the max response in experiment [3] (setting [6]) was -4.16%; in experiment [3] (setting [7]) it was 0.136%.

For the molecule `C=C1CCC2C(C)(CO)C(O)CCC2(C)C1C/C=C1\C(=O)OCC1O` (stereo not given), in experiment [3], the activity change, negative = inhibition was -0.167% (inactive). Moreover, the results for the max response in experiment [3] (setting [6]) and in experiment [3] (setting [7]) were 24.9% and 25.5%, respectively. The molecule was called inactive in experiment [5].

On to `O=S(=O)(O)c1cc(N=C=S)ccc1/C=C/c1ccc(N=C=S)cc1S(=O)(=O)O`, for which the Potency result in experiment [1], in experiment [2] and in experiment [4] was “inactive” in each case. For the same molecule, the activity change, negative = inhibition in experiment [3] is 9.64% (inactive). The max response in experiment [3] (setting [6]) is -3.47%; in experiment [3] (setting [7]), 10.3%.

For `O=c1cc(-c2ccc(O)cc2)oc2cc(O)ccc12`, the Potency result in experiment [1], in experiment [2] and in experiment [4] was “inactive” throughout. Moreover, the activity change, negative = inhibition in experiment [3] is 10.6% (inactive). Besides, the results for the max response in experiment [3] (setting [6]) and in experiment [3] (setting [7]) were -4.61% and 5.18%, respectively.

Regarding `CC(=O)N[C@@H](Cc1c[nH]c2ccccc12)C(=O)O`, the Potency entry in experiment [1], in experiment [2] and in experiment [4] was “inactive” each time. In addition, the activity change, negative = inhibition in experiment [3] is 5.86% (inactive). Besides, the max response in experiment [3] (setting [6]) was 17.1%; in experiment [3] (setting [7]) it was 24.9%.

For `CC1(C)OC2CC3C4CC(F)C5=CC(=O)CC[C@@]5(C)C4C(O)C[C@@]3(C)[C@]2(C(=O)CO)O1` (stereo not given in full), the Potency result in experiment [1], in experiment [2] and in experiment [4] was “inactive” throughout. In experiment [3], the activity change, negative = inhibition is 4.43% (inactive). In addition, the max response in experiment [3] (setting [6]) amounted to 7.91%; in experiment [3] (setting [7]), 15.6%.

Consider `COC1C=CC23c4cc5c(cc4CN(CC2O)C3C1)OCO5` (stereo not given), for which the Potency entry in experiment [1], in experiment [2] and in experiment [4] was “inactive” each time. Moreover, the activity change, negative = inhibition in experiment [3] was -1.59% (inactive). In addition, the max response is 30.3% in experiment [3] (setting [6]) and 31.3% in experiment [3] (setting [7]).

Consider `C[C@@]12CCC3c4ccc(O)cc4CCC3C1CCC2O` (stereo not given in full), for which the Potency entry in experiment [1], in experiment [2] and in experiment [4] was “inactive” in each case. Moreover, in experiment [3], the activity change, negative = inhibition was -2.04% (inactive). Besides, the figures for the max response in experiment [3] (setting [6]) and in experiment [3] (setting [7]) were -0.621% and -0.569%, respectively.

Consider `NCC1O[C@@H](OC2C(N)C[C@H](N)[C@@H](O[C@H]3OC(CO)C(O)C(N)C3O)C2O)C(O)C(O)C1O` (stereo not given in full), for which the Potency result in experiment [1], in experiment [2] and in experiment [4] was “inactive” in each case. For the same molecule, the activity change, negative = inhibition in experiment [3] was 12.1% (inactive). Besides, the max response turned out to be 13.1% in experiment [3] (setting [6]) and 29.6% in experiment [3] (setting [7]).

For `CC1CC2C3CCC4=CC(=O)C=C[C@]4(C)[C@@]3(Cl)C(O)C[C@]2(C)C1(OC(=O)c1ccco1)C(=O)CCl` (stereo not given in full), the Potency result in experiment [1], in experiment [2] and in experiment [4] was “inactive” each time. Moreover, the activity change, negative = inhibition in experiment [3] was 12.6% (inactive). Also, the max response in experiment [3] (setting [6]) is -6.79%; in experiment [3] (setting [7]), 6.32%.

Regarding `C[C@]12CCC(=O)C=C1CCC1C2C(O)C[C@]2(C)C1CC[C@]2(O)C(=O)CO` (stereo not given in full), the Potency entry in experiment [1], in experiment [2] and in experiment [4] was “inactive” each time. Besides, the activity change, negative = inhibition in experiment [3] is 12.8% (inactive). Moreover, the max response in experiment [3] (setting [6]) came out at 7.87%; in experiment [3] (setting [7]), 21.1%.

Take `CC(=O)SC1CC2=CC(=O)CC[C@@]2(C)C2CC[C@@]3(C)[C@@H](CC[C@@]34CCC(=O)O4)C12` (stereo not given in full): the Potency entry in experiment [2] and in experiment [4] was “inactive” throughout. Moreover, the activity change, negative = inhibition in experiment [3] is -11.4% (inactive). For the same molecule, the max response in experiment [3] (setting [6]) came to 20.1%; in experiment [3] (setting [7]), 9.46%.
